Test results published in PubChem BioAssay (EPA / NIEHS).
Results filed as inconclusive are left out. The source made the active and inactive calls. The calls were made as follows, unless noted: active = hit-call score of the fitted dose curve at least 0.9, where 1 is the maximum; inactive = score below 0.9.

Experiments:
[1] = read-out: E-selectin (Homo sapiens) (UniProt P16581); assay: BSK_3C_Eselectin: BioMAP Diversity Plus: 3C Assay for Eselectin Biomarker Activity (AID 2283015); conditions: primary human endothelial cells (HUVEC); actives raise or lower the signal
Method in brief: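 Endpoint derived by bidirectional fitting against DMSO vehicle; signal is ELISA-detected E-selectin from primary HUVEC at 24 h post-dosing, with parallel SRB staining (0.1% SRB, 560 nm) flagging cytotoxicity.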

[2] = read-out: Interleukin-1 alpha (IL1a), IL1A (gene 3552); assay: BSK_BE3C_IL1a: BioMAP Diversity Plus: BE3C Assay for Interleukin-1 alpha (IL1a) Biomarker Activity (AID 2283016); conditions: primary human bronchial epithelial cells; actives raise or lower the signal
Method in brief: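 Human primary bronchial epithelial cells, 24 h chemical exposure; IL-1a quantified by ELISA, fitted bidirectionally against DMSO. Cytotoxicity assessed in parallel by SRB total-protein staining at the time of measurement.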

[3] = read-out: Monocyte Chemoattractant Protein-1 (MCP1), CCL2 (gene 6347); assay: BSK_3C_MCP1: BioMAP Diversity Plus: 3C Assay for Monocyte Chemoattractant Protein-1 (MCP1) Biomarker Activity (AID 2283017); conditions: primary human endothelial cells (HUVEC); actives raise or lower the signal
Method in brief: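 Using human vascular primary endothelium, researchers measured MCP-1 by ELISA 24 h after treatment, with DMSO serving as negative control for bidirectional fitting.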

[4] = read-out: Monocyte Chemoattractant Protein-1 (MCP1), CCL2 (gene 6347); assay: BSK_4H_MCP1: BioMAP Diversity Plus: 4H Assay for Monocyte Chemoattractant Protein-1 (MCP1) Biomarker Activity (AID 2283018); conditions: primary human endothelial cells (HUVEC); actives raise or lower the signal
Method in brief: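 Human umbilical vein endothelial cells (4H system) exposed to chemicals for 24 h in 96-well format. MCP-1 measured by ELISA; bidirectional fitting against DMSO, with SRB total-protein staining in parallel cultures for cytotoxicity.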

[5] = read-out: Human Leukocyte Antigen - DR isotype (HLADR), HLA-DRA (gene 3122); assay: BSK_3C_HLADR: BioMAP Diversity Plus: 3C Assay for Human Leukocyte Antigen - DR isotype (HLADR) Biomarker Activity (AID 2283019); conditions: primary human endothelial cells (HUVEC); actives raise or lower the signal
Method in brief: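 Compound added to primary HUVEC cultures, 24 h incubation, then HLA-DR determined by ELISA; endpoint derived by bidirectional fitting relative to DMSO negative control.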

[6] = read-out: Interleukin-8 (IL8), CXCL8 (gene 3576); assay: BSK_3C_IL8: BioMAP Diversity Plus: 3C Assay for Interleukin-8 (IL8) Biomarker Activity (AID 2283020); conditions: primary human endothelial cells (HUVEC); actives raise or lower the signal
Method in brief: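 Primary human umbilical vein endothelial cells were dosed for 24 h. IL-8 was quantified by ELISA and fitted bidirectionally against DMSO. Cytotoxicity was assessed in parallel cultures by SRB staining at 560 nm.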

[7] = read-out: Monokine induced gamma interferon (MIG), CXCL9 (gene 4283); assay: BSK_3C_MIG: BioMAP Diversity Plus: 3C Assay for Monokine induced gamma interferon (MIG) Biomarker Activity (AID 2283021); conditions: primary human endothelial cells (HUVEC); actives raise or lower the signal;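 as to AC50: MIG protein level measured by immunoassay in the treated endothelial cultures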
Method in brief: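 HUVEC primary endothelial cultures dosed with chemical; MIG quantified by ELISA at 24 h. Data fitted bidirectionally against DMSO control, with parallel SRB total-protein staining for cytotoxicity.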

[8] = target: human Vitamin D Receptor (VDR), VDR (gene 7421) (UniProt P11473); assay: ATG_VDR_TRANS: Attagene TRANS-FACTORIAL HepG2 Assay for human Vitamin D Receptor (VDR) (AID 2283022; active = hit-call score of the fitted dose curve at least 0.9, where 1 is the maximum)
Chain of human Vitamin D Receptor (VDR), VDR (gene 7421) (P11473 whole entry, looked up): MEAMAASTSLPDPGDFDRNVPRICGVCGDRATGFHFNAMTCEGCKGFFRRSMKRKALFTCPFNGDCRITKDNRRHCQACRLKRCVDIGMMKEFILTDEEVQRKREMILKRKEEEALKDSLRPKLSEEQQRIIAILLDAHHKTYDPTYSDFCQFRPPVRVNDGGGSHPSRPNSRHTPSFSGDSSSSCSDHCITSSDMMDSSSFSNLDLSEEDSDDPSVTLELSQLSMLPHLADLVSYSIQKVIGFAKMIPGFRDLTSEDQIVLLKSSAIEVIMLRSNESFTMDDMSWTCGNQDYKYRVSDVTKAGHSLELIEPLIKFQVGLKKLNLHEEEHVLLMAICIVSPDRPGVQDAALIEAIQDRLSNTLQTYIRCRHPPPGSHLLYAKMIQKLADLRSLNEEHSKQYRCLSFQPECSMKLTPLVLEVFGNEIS
Method in brief: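 Multiplexed TRANS reporter in HepG2; 24 h treatment; reporter mRNA by RT-PCR plus capillary electrophoresis; upregulation scored relative to DMSO.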

[9] = read-out: Matrix Metallopeptidase 1 (MMP1), MMP1 (gene 4312); assay: BSK_BE3C_MMP1: BioMAP Diversity Plus: BE3C Assay for Matrix Metallopeptidase 1 (MMP1) Biomarker Activity (AID 2283024); conditions: primary human bronchial epithelial cells; actives raise or lower the signal
Method in brief: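 Human primary bronchial epithelial cells (BE3C system) dosed for 24 h; MMP-1 quantified by ELISA. Bidirectional fit against DMSO; cytotoxicity tracked in parallel cultures by SRB total-protein staining.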

[10] = BSK_3C_Vis: BioMAP Diversity Plus: 3C Assay for Morphology Visualization (AID 2283025); conditions: primary human endothelial cells (HUVEC);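 also: fitted both ways so gain or loss versus DMSO counts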;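 as to AC50: light microscopy image of cell morphology used as background control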
Method in brief: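 Human umbilical vein endothelial cell morphology was inspected by light microscopy 24 h after chemical dosing; scored bidirectionally relative to DMSO.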

[11] = read-out: Pselectin, SELP (gene 6403); assay: BSK_4H_Pselectin: BioMAP Diversity Plus: 4H Assay for Pselectin Biomarker Activity (AID 2283026); conditions: primary human endothelial cells (HUVEC); actives raise or lower the signal
Method in brief: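 Primary human umbilical vein endothelial cells were treated 24 h, and cell-surface P-selectin was then quantified by ELISA. Bidirectional fit versus DMSO; cytotoxicity checked in parallel cultures by SRB total-protein staining.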

[12] = BSK_4H_SRB: Viability Assessment in the BioMAP Diversity Plus: 4H Assay (AID 2283027); conditions: primary human endothelial cells (HUVEC);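 also: cells exposed to compound for 24 h before staining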;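 as to AC50: curves fitted both ways versus DMSO so AC50 may be loss or gain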
Method in brief: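 Human umbilical vein endothelial cells, 24 h after chemical dosing; total protein measured by 0.1% sulforhodamine B staining after 10% TCA fixation, read at 560 nm. Bidirectional fitting against DMSO.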

[13] = BSK_BE3C_SRB: Viability Assessment in the BioMAP Diversity Plus: BE3C Assay (AID 2283028); conditions: primary human bronchial epithelial cells;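 as to AC50: fitted both ways so AC50 may mark signal gain or loss versus DMSO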
Method in brief: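 SRB total-protein staining (0.1%, after TCA fixation) of chemically dosed human bronchial epithelial primary cells at 24 h; DMSO serves as the negative control for bidirectional curve fitting.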

[14] = read-out: Thrombomodulin, THBD (gene 7056); assay: BSK_3C_Thrombomodulin: BioMAP Diversity Plus: 3C Assay for Thrombomodulin Biomarker Activity (AID 2283029); conditions: primary human endothelial cells (HUVEC); actives raise or lower the signal
Method in brief: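 Human umbilical vein endothelial cells were exposed to chemicals for 24 h; cell-surface thrombomodulin quantified by ELISA, with bidirectional fitting against DMSO baseline.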

[15] = read-out: Urokinase-type plasminogen activator receptor (uPAR), PLAUR (gene 5329); assay: BSK_4H_uPAR: BioMAP Diversity Plus: 4H Assay for Urokinase-type plasminogen activator receptor (uPAR) Biomarker Activity (AID 2283030); conditions: primary human endothelial cells (HUVEC); actives raise or lower the signal
Method in brief: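 Endpoint derived via bidirectional curve fitting against DMSO baseline; readout was ELISA detection of uPAR on umbilical vein endothelial cells at 24 h post-treatment, with SRB-stained parallel cultures assessing cytotoxicity.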

[16] = read-out: Vascular endothelial growth factor receptor 2 (Homo sapiens) (UniProt P35968); assay: BSK_4H_VEGFRII: BioMAP Diversity Plus: 4H Assay for Vascular endothelial growth factor receptor 2 (VEGFR2) Biomarker Activity (AID 2283031); conditions: primary human endothelial cells (HUVEC); actives raise or lower the signal;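 as to AC50: cell-surface VEGFR2 protein level quantified by ELISA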
Method in brief: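 In this multiplexed HUVEC system, biomarker ELISA was performed after 24 h chemical exposure. Parallel SRB staining (TCA fixation, 560 nm) tracked cytotoxicity; DMSO served as baseline.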

[17] = read-out: Human Leukocyte Antigen - DR isotype (HLADR), HLA-DRA (gene 3122); assay: BSK_BE3C_HLADR: BioMAP Diversity Plus: BE3C Assay for Human Leukocyte Antigen - DR isotype (HLADR) Biomarker Activity (AID 2283032); conditions: primary human bronchial epithelial cells; actives raise or lower the signal
Method in brief: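 Human primary bronchial epithelial cells (BE3C system) exposed to compound for 24 hours; cell-surface HLA-DR measured by ELISA, fitted bidirectionally relative to DMSO. Total protein by SRB in parallel cultures tracked cytotoxicity.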

[18] = read-out: Vascular cell adhesion molecule 1 (VCAM1), VCAM1 (gene 7412); assay: BSK_4H_VCAM1: BioMAP Diversity Plus: 4H Assay for Vascular cell adhesion molecule 1 (VCAM1) Biomarker Activity (AID 2283033); conditions: primary human endothelial cells (HUVEC); actives raise or lower the signal
Method in brief: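 Primary human umbilical vein endothelial cells, 4H stimulation system, treated for 24 h; cell-surface VCAM-1 quantified by ELISA. Bidirectional fitting against DMSO; cytotoxicity tracked by SRB total-protein staining in parallel cultures.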

[19] = read-out: Interferon-gamma inducible Protein 10 (IP10), CXCL10 (gene 3627); assay: BSK_BE3C_IP10: BioMAP Diversity Plus: BE3C Assay for Interferon-gamma inducible Protein 10 (IP10) Biomarker Activity (AID 2283034); conditions: primary human bronchial epithelial cells; actives raise or lower the signal
Method in brief: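 Primary human bronchial epithelial cells, with IP-10 measured by ELISA 24 hours after chemical dosing. Bidirectional fit against DMSO; cytotoxicity checked by SRB total protein staining in parallel cultures.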

[20] = BSK_3C_SRB: Viability Assessment in the BioMAP Diversity Plus: 3C Assay (AID 2283023); conditions: primary human endothelial cells (HUVEC);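 also: fitted both ways against DMSO so a hit may be signal rise or drop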
Method in brief: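 Overt cytotoxicity is gauged in parallel confluent HUVEC cultures by SRB total-protein staining at the time of biomarker measurement, 24 h after dosing. Gain or loss of signal is fitted versus DMSO.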

Measured: AC50

Chain of E-selectin (Homo sapiens) (P16581 whole entry, looked up): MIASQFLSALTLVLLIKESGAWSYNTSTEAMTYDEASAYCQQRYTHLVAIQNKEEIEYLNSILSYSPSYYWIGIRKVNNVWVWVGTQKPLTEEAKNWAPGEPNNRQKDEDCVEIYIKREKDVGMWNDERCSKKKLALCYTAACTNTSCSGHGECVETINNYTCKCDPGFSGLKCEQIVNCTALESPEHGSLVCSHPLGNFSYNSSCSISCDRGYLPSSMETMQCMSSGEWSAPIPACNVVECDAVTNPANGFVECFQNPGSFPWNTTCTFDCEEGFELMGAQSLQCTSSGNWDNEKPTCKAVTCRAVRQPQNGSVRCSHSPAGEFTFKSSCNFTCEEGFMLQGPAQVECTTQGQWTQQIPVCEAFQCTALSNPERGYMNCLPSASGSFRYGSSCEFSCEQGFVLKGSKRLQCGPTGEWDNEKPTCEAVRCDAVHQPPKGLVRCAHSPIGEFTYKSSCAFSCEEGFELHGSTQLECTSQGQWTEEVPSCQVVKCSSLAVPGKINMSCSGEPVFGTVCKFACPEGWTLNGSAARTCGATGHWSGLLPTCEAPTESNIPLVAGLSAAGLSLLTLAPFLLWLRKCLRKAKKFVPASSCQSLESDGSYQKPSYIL

O=C1C2(Cl)C3(Cl)C4(Cl)C(Cl)(Cl)C5(Cl)C3(Cl)C1(Cl)C5(Cl)C24Cl (stereo not drawn)
inactive: [8] | [14]
active: [1] 11.7 µM | [2] 9.67 µM | [3] 9.53 µM | [4] 8.77 µM | [5] 8.22 µM | [6] 22.3 µM | [7] 11.4 µM | [9] 10.4 µM | [10] 5.21 µM | [11] 10.9 µM | [12] 6.58 µM | [13] 5.75 µM | [15] 9.73 µM | [16] 5.18 µM | [17] 7.65 µM | [18] 8.36 µM | [19] 7.91 µM

Nc1ccc(-c2ccc(N)c(Cl)c2)cc1Cl
active: [5] 2.43 µM | [10] 13.7 µM | [12] 2.76 µM | [15] 10.6 µM | [18] 9.55 µM
not listed: [20]
inactive: all other assays above

CC(C)CCCCCCOC(=O)c1ccccc1C(=O)OCCCCCCC(C)C
not listed: [20]
inactive: all other assays above

ClCC(Cl)CCl
not listed: [6]
inactive: all other assays above

Cc1ccccc1N
not listed: [8] | [20]
inactive: all other assays above

CCC(C)(C)c1ccc(O)c(C(C)(C)CC)c1
inactive: [16]
active: [1] 10.4 µM | [2] 32.5 µM | [3] 9.92 µM | [4] 11.1 µM | [5] 7.84 µM | [6] 8.88 µM | [7] 13.3 µM | [8] 55 µM | [9] 34.8 µM | [10] 6.71 µM | [11] 7.72 µM | [12] 11.7 µM | [13] 28.8 µM | [14] 34.5 µM | [15] 11.4 µM | [17] 25.2 µM | [18] 10.4 µM | [19] 19 µM
